FBW7 act – human FBW7 E3 ligase activation, primary screen | Q969H0 | normalized activity (activation), % at 26.1 µM | actives 0.13% (n = 650,000) | AlphaScreen FBW7–phospho-cyclin E peptide binding, activator screen; in the data active means normalized activity above about 1.9%;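 further: purified mutant Fbw7 with reduced substrate affinity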
Target sequence (Q969H0 whole entry, looked up): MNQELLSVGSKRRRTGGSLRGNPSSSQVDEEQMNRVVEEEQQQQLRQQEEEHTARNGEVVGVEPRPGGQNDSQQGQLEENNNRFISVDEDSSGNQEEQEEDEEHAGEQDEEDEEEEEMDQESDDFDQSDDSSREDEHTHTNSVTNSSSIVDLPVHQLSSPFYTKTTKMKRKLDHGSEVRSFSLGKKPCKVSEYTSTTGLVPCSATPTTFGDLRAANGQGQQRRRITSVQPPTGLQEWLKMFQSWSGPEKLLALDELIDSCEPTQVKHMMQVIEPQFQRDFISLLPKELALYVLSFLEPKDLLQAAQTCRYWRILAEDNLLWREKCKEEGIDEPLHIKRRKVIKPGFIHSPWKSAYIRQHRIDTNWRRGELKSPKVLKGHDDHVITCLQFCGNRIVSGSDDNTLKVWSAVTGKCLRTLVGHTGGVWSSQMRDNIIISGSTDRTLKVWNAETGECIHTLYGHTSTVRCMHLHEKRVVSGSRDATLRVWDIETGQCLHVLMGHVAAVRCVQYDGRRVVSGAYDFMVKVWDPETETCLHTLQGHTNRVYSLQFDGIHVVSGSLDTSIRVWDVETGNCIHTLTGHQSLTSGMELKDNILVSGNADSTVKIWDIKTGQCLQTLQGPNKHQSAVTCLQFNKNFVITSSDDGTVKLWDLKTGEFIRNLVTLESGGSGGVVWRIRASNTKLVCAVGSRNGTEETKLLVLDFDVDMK
MITF inh – human MITF inhibition, primary screen | O75030 | AlphaScreen MITF homodimerization, bead proximity signal | inhibition, % at 2.6 µM | actives 0.91% (n = 650,000) | AID 1259374; in the data active means inhibition above about 50%;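 further: 0% = vehicle wells with protein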
GPR151 activ – activators of human GPR151; AID 1508602; Q8TDV0; actives 1% (n = 650,000); activation, % at 11.2 µM; PathHunter beta-arrestin GPR151 cells, luminescence; in the data active means activation above about 4.9%;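 further: 0% = median of compound wells and 100% = cells with positive control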
TEAD-YAP inh – TEAD-YAP interaction inhibition; inhibition, % at 9.12 µM; AID 1259422; actives 1.4% (n = 640,000); HEK-TIYL cells, TEAD-Gal4/YAP UAS-luciferase luminescence; in the data active means inhibition above about 32%;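 further: 0% = median of test compound wells and 100% = reference inhibitor wells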
MITF inh conf – human MITF inhibition, confirmation | shares compounds with MITF inh | AlphaScreen MITF homodimerization, biotin/His-MITF beads | inhibition, % at 2.6 µM | actives 16% (n = 4,700) | AID 1259372;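 active means inhibition above a cutoff derived from the DMSO control wells, cut at about 28% in these data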;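 further: 0% = MITF dimer wells with DMSO only; inhibitors lower the bead chemiluminescence by keeping MITF from dimerizing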
AlphaScreen DR – AlphaScreen optical interference, dose response counter-screen | shares compounds with MITF inh | AlphaScreen optical interference counterscreen, cell-free | IC50, µM | actives 6% (n = 480) | AID 1259373; call rule not given here
AlphaScreen intf2 – counter-screen: compounds optically interfering with AlphaScreen | shares compounds with MITF inh | LysRS AlphaScreen counterscreen, signal interference, triplicate | inhibition, % at 2.6 µM | actives 7.6% (n = 4,700) | AID 1259376;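 active means inhibition above a cutoff derived from the DMSO control wells, cut at about 30% in these data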
Numbers without * were called inactive; nt = not tested or not shown. An excerpt weighted towards active compounds, which were near 3.4% of everything screened.

SMILES	FBW7 act	MITF inh	GPR151 activ	TEAD-YAP inh	MITF inh conf	AlphaScreen intf2	others
O=C(O)c1cc(-c2ccco2)nc2ccccc12	0	55*	4	11	57*	18	AlphaScreen DR=>7.6
Cc1nc2c(ccc3sccc32)s1	0	-7	-1	7	nt	nt
O=C(NC(=S)NNC(=O)c1ccccc1O)c1cccs1	0	78*	1	10	26	100*
Cc1nnc(NC(=O)c2ccccc2Cl)s1	0	14	0	-33	nt	nt
O=C(CSc1ccc(F)cc1)N1CC(c2nc3ccccc3[nH]2)C1	0	60*	0	5	6	14
CC1(C)CC2CC(C)(CN2CC(O)COc2ccccc2)C1 (configuration not stated)	0	19	-2	-10	nt	nt
CCc1cccc(CC)c1NC(=O)c1cc(S(=O)(=O)N2CCOCC2)ccc1F	0	5	2	11	nt	nt
O=C1NCCN(Cc2ccc(F)cc2)C1CC(=O)N1CCC(O)CC1 (configuration not stated)	0	5	-1	0	nt	nt
Clc1ccccc1CN1CCN(C2CCCCC2)CC1	0	65*	1	-15	13	15
CCCCNS(=O)(=O)c1ccc(S(=O)(=O)NC(C)c2cccs2)cc1 (configuration not stated)	0	56*	1	4	6	6
O=C(NCCc1ccc(O)cc1)c1ccnc(-c2cccs2)c1	0	51*	1	7	51*	0	AlphaScreen DR=>6.8
CS(=O)(=O)Nc1ccc(-c2cnc3cccc(N(C(=O)c4ccccn4)C(=O)c4ccccn4)c3c2)cc1	-1	66*	0	-14	36*	54*
COc1ccc(CN2CCN(Cc3ccccc3Br)CC2)c(OC)c1OC	0	81*	-1	-6	18	8
Clc1ccccc1CN1CCN(Cc2ccccn2)CC1	0	74*	-1	-16	-1	1
O=C(Nc1ccccc1-c1ccccc1)C1CCCN1C(=O)Nc1ccccc1 (configuration not stated)	0	79*	1	7	12	16
O=C(CN1CCN(Cc2cccc3ccccc23)CC1)c1ccco1	0	67*	-1	-1	6	10
Oc1ccc2c(c1)C1CCCC1(N1CCOCC1)O2 (configuration not stated)	0	70*	1	8	73*	-2	AlphaScreen DR=>6.5
CCOc1cc(/C=C2/C(=O)NC(=O)N(c3ccc(C)cc3)C2=O)cc(Cl)c1O	0	0	-1	3	nt	nt
O=C1c2ccccc2C(=O)N1c1ncc(Cc2ccc(Cl)cc2)s1	0	59*	-1	14	12	18
COc1ccc(/C=C(\C#N)C(=O)Oc2ccc([N+](=O)[O-])c3cccnc23)cc1	-2	54*	-1	12	51*	99*
COc1ccccc1CN1CCN(S(=O)(=O)c2ccccc2[N+](=O)[O-])CC1	0	48	0	-4	nt	nt
COc1ccc(CNc2ccc3ncc(-c4ccc(F)cc4)n3n2)cc1	0	-9	0	-8	nt	nt
CCCN(Cc1cccc([N+](=O)[O-])c1)CC1CC1	1	54*	0	4	-91	-4
CCOc1ccccc1OCCN1CCN(Cc2ccccc2)CC1	0	64*	2	4	-10	-5
CSc1ccc(NC(=O)N2CCCC(N3CCN(c4ccccc4)CC3)C2)cc1 (configuration not stated)	0	6	-1	4	nt	nt
SMILES	FBW7 act	MITF inh	GPR151 activ	TEAD-YAP inh	MITF inh conf	AlphaScreen intf2	others
NC(=O)c1oc2ccccc2c1NC(=O)c1ccc(N2C(=O)CCC2=O)cc1	0	-3	-2	6	nt	nt
Cc1ccc(/C(N)=N/OC(=O)Cc2cccc3ccccc23)cc1	0	-3	1	4	nt	nt
Cc1n[nH]c(=S)n1/N=C/c1ccccc1F	0	70*	2	-11	-8	-2
Cc1cccc(NC(=O)C2CCCN2C(=O)OCc2ccccc2)c1 (configuration not stated)	0	-6	-1	2	nt	nt
COCCCNCCCOc1c(C)cccc1C(C)(C)C	0	34	0	2	nt	nt
O=[N+]([O-])c1ccc2c(c1)S(=O)(=O)N=C2Nc1ccccc1Cl	0	7	3	-5	nt	nt
O=C(NCc1cccs1)c1nc2c(nnn2Cc2ccc(F)cc2)c(=O)[nH]1	0	9	0	0	nt	nt
CCCN1CCC2(CC1)NC(=O)N(CC(=O)NCCc1ccccc1)C2=O	0	10	-2	4	nt	nt
COc1ccc(Nc2nc(-c3cc(OC)c(OC)c(OC)c3)nc3ccccc23)cc1OC	0	-3	1	27	nt	nt
NC(=O)C1CCN(C(=O)c2cc(-c3ccco3)nc3ccccc23)CC1	-1	97*	-2	-1	75*	-11	AlphaScreen DR=>6.7
CCC(CC)N1CCN(Cc2ccco2)CC1	0	53*	-1	-5	6	2
O=S(=O)(N=S(=O)(/C=C/c1ccccc1)c1ccccc1)c1ccccc1 (configuration not stated)	0	84*	0	35*	28*	9	AlphaScreen DR=>5.4
O=C(c1cccc(Cl)c1)N1CCC(N2CCN(c3ccccc3)CC2)CC1	0	79*	0	7	4	1
O=C(c1ccccc1F)N1CCN(Cc2ccccc2)CC1	0	3	-1	8	nt	nt
CCn1nnc2c(SCC(=O)NCCc3ccccc3)ncnc21	0	1	-1	5	nt	nt
COc1ccc(-c2nc(-c3ccncc3)cnc2N)cc1OC	0	-3	-2	-5	nt	nt
O=[N+]([O-])c1ccc(CN2CCN(Cc3ccc4c(c3)OCO4)CC2)s1	0	56*	1	4	7	4
CC1CCCC(N2CCN(Cc3ccccn3)CC2)C1 (configuration not stated)	0	72*	-1	-5	5	16
CCN(CC)c1ccc(C(c2c(C)[nH][nH]c2=O)c2c(C)[nH][nH]c2=O)cc1	-1	77*	0	10	71*	-2
FC(F)(F)c1ccccc1CN1CCC(N2CCCC2)CC1	0	57*	1	0	7	13
CCC1(CC)NC(=O)N(CC(=O)OCC(=O)Nc2ccc(C(N)=O)cc2)C1=O	0	16	0	3	nt	nt
O=C(N/N=C/c1cccc(Cl)c1)c1cccc(F)c1	0	-2	0	-47	nt	nt
Clc1ccc(-c2cnc3ccc(NCCc4ccccn4)nn23)cc1	1	18	1	29	nt	nt
Cc1cccc(NC2(C(F)(F)F)N=C3SCCN3C2=O)n1 (configuration not stated)	0	80*	-1	-7	8	10
O=C(Nc1ccc(N2CCOCC2)cc1)c1cccc(Nc2ccncn2)n1	0	58*	0	3	81*	2	AlphaScreen DR=>7.6
CCc1ccc(C2=NN(CCC(=O)NCC3CCCN3CC)C(=O)CC2)cc1 (configuration not stated)	0	3	0	0	nt	nt
